For some of these results: Entries with a potency or affinity are not part of this list. Calls of active or inactive are those of the source. Unless noted, how the calls were made is not given here.
Key:
[1] = antimalarial activity against Dd2 strain (AID 2302;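 active means growth inhibition above 50% at the single 2 µM test dose, taken to imply half-maximal potency below 2 µM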;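 further: 0% = DMSO untreated growth and 100% = chloroquine plus artemisinin killed control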); details: P. falciparum Dd2 in RBCs, LDH growth readout, 72 h; at 2 µM; hits give high values
[2] = HepG2 cytotoxicity, primary screen, cytotoxicity control for P. falciparum antimalarial project, cell-based, ATP luminescence (AID 2303;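 active means inhibition above 50%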;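 further: 0% = DMSO wells and 100% = digitonin-killed cells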); details: HepG2 viability, 24-48 h, at 10 µM, hits give high values
[3] = molecular target: L-lactate dehydrogenase (Plasmodium falciparum (isolate CDC / Honduras)) (UniProt Q27743); experiment: PfLDH activity inhibition – cell lysate, 3D7 strain, counter-screen for P. falciparum growth inhibition project (AID 2304);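 further: 0% = vehicle and 100% = reference inhibitor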; details: P. falciparum 3D7 crude extract, LDH APAD/NBT absorbance; at 2 µM; hits give high values
Sequence of L-lactate dehydrogenase (Plasmodium falciparum (isolate CDC / Honduras)) (Q27743 whole entry, looked up): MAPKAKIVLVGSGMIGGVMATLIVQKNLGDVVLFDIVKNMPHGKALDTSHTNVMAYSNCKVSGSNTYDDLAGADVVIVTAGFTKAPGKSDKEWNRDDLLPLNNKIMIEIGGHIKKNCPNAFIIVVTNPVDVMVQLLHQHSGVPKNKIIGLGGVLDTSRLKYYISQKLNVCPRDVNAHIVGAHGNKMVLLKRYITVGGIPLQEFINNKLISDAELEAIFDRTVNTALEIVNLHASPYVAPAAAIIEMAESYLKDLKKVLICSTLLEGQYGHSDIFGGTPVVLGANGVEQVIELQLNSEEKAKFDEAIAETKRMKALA

[4] = inhibition of 3D7 malaria parasite growth – strain 3D7 (AID 2306);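 further: 0% = DMSO wells and 100% = chloroquine plus artemisinin control wells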; details: P. falciparum 3D7 erythrocytic growth, LDH absorbance, 72 h; at 2 µM; hits give high values
[5] = molecular target: Calcium-dependent protein kinase 1 (Plasmodium falciparum (isolate 3D7)) (UniProt P62344); experiment: PfCDPK1 kinase inhibitors, biochemical, TCAMS library (AID 1159585; cut-off not given, nearly all actives have IC50 up to about 0.98 µM;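 further: inhibitors leave more ATP so luminescence rises with inhibition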); details: recombinant PfCDPK1, Kinase-Glo ATP depletion luminescence
Sequence of Calcium-dependent protein kinase 1 (Plasmodium falciparum (isolate 3D7)) (P62344 whole entry, looked up): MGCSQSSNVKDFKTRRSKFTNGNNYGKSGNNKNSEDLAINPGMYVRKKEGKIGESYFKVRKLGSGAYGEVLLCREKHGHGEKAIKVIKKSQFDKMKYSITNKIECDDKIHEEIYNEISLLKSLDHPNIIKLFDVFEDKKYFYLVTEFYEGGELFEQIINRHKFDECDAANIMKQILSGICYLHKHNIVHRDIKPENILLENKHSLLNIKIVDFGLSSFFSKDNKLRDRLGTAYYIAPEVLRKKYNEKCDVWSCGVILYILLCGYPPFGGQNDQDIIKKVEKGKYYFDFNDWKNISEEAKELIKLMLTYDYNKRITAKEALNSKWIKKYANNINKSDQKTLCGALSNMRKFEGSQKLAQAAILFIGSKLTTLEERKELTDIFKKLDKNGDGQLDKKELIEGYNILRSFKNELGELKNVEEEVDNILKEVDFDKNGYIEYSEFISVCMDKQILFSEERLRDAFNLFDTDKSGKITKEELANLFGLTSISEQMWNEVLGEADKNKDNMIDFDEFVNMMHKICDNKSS

[6] = molecular target: Plasmodium falciparum protein kinase 6 (PK6, PF3D7_1337100) (UniProt Q8IDW1); experiment: PfPK6 kinase inhibitors, biochemical, TCAMS library (AID 1159586); details: recombinant PfPK6, Kinase-Glo ATP depletion luminescence
Sequence of Plasmodium falciparum protein kinase 6 (PK6, PF3D7_1337100) (Q8IDW1 1-305): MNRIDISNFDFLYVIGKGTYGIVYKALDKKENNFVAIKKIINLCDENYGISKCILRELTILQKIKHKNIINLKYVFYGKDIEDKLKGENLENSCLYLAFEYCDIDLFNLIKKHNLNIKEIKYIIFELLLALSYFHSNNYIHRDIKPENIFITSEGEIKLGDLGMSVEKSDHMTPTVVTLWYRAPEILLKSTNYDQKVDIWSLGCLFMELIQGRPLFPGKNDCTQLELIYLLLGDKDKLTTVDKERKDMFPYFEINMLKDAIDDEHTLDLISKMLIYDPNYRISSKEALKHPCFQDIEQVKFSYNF

[7] = molecular target: Protein kinase 7 (PK7), Plasmodium falciparum 3D7 (PF3D7_0213400) (UniProt Q7YTF7); experiment: inhibition of Plasmodium PK7 catalytic activity – biochemical, TCAMS antimalarial set, Kinase-Glo luminescence (AID 1159587); details: recombinant PfPK7, Kinase-Glo ATP depletion luminescence
Sequence of Protein kinase 7 (PK7), Plasmodium falciparum 3D7 (PF3D7_0213400) (Q7YTF7 1-343): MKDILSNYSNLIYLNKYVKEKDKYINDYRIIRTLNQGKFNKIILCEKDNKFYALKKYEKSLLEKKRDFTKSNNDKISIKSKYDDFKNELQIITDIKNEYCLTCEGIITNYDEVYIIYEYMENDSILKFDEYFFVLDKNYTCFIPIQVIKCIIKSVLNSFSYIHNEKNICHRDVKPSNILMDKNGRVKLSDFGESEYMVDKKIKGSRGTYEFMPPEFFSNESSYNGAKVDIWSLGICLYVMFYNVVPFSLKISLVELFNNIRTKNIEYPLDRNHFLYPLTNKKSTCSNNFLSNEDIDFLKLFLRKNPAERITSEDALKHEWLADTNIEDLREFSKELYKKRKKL

[8] = molecular target: Calcium-dependent protein kinase 4 (Plasmodium falciparum (isolate 3D7)) (UniProt Q8IBS5); experiment: PfCDPK4 kinase inhibitors, biochemical, TCAMS library (AID 1159588; cut-off not given, nearly all actives have IC50 up to about 0.91 µM); details: recombinant PfCDPK4, Kinase-Glo ATP depletion luminescence
Sequence of Calcium-dependent protein kinase 4 (Plasmodium falciparum (isolate 3D7)) (Q8IBS5 whole entry, looked up): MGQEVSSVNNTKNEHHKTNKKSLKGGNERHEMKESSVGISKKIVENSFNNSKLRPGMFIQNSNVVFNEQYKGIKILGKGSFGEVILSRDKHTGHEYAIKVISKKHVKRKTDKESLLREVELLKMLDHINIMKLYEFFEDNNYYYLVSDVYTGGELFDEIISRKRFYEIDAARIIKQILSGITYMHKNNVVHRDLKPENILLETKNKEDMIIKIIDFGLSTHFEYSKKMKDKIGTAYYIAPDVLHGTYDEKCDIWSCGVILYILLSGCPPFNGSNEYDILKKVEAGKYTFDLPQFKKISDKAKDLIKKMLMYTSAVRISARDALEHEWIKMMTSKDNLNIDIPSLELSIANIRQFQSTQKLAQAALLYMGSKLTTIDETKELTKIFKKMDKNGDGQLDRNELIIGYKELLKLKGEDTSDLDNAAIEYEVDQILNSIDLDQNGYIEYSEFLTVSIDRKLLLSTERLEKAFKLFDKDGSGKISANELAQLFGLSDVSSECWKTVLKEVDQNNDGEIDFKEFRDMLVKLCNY

CC(CN1CCN(C)CC1)C(=O)Nc1cccc(-c2cccc(-c3nc4ccccc4[nH]3)c2)c1 (stereo not given)
active: growth inhibition [4] 88%
inactive: growth inhibition [1] 19% | inhibition [2] 23% | inhibition [3] -3% | outcome [5] | outcome [6] | outcome [7] | outcome [8]

Cc1cccc2[nH]c(-c3ccc(-c4ccc(CN5CCOCC5)cc4)cc3)nc12
inactive: inhibition [2] 29% | inhibition [3] 0% | outcome [5] | outcome [6] | outcome [7] | outcome [8]
active: growth inhibition [1] 86% | growth inhibition [4] 92%

CCC(C)(C)c1ccc(S(=O)(=O)Nc2ccc(Cl)c(OCCN3CCCCC3)c2)cc1
active: growth inhibition [1] 93% | inhibition [2] 100% | growth inhibition [4] 88%
inactive: inhibition [3] 0% | outcome [5] | outcome [6] | outcome [7] | outcome [8]

CC(C)c1ccc(NC(=O)c2ccc(C(=O)NC3CCN(CC4CCCCC4)CC3)cc2)cc1
active: growth inhibition [4] 98%
inactive: growth inhibition [1] 5% | inhibition [2] 34% | inhibition [3] -2% | outcome [5] | outcome [6] | outcome [7] | outcome [8]

CC1(C)[C@H]2CC[C@@H](CNc3nc(NCCc4cnc[nH]4)nc(Nc4ccc(Oc5ccccc5)cc4)n3)[C@@H]1C2
active: growth inhibition [1] 86% | growth inhibition [4] 99%
inactive: inhibition [2] 2% | inhibition [3] 3% | outcome [5] | outcome [6] | outcome [7] | outcome [8]

CC1CN(c2cc(=O)n(Cc3cccc(NC(=O)Nc4ccc(-c5ccccc5)cc4)c3)cn2)CC(C)N1 (stereo not given)
active: growth inhibition [1] 63% | growth inhibition [4] 101%
inactive: inhibition [2] 2% | inhibition [3] -2% | outcome [5] | outcome [6] | outcome [7] | outcome [8]

COc1ccc2nccc([C@@H](O)CN3CCC(NCc4ccc5c(n4)NCCC5)CC3)c2c1
active: growth inhibition [4] 101%
inactive: growth inhibition [1] 39% | inhibition [2] 21% | inhibition [3] -3% | outcome [5] | outcome [6] | outcome [7] | outcome [8]

Cc1cccc(C(=O)N2CCN(Cc3cccc(NC(=O)c4cccs4)c3)CC2)c1
inactive: inhibition [2] 5% | inhibition [3] 0% | outcome [5] | outcome [6] | outcome [7] | outcome [8]
active: growth inhibition [1] 95% | growth inhibition [4] 95%

Nc1c2c(nc3cc(NC(=O)c4ccc([N+](=O)[O-])cc4)ccc13)CCCC2
active: growth inhibition [1] 58% | growth inhibition [4] 100%
inactive: inhibition [2] 11% | inhibition [3] -2% | outcome [5] | outcome [6] | outcome [7] | outcome [8]

COC(=O)c1cccc(CNCc2ccc(-c3ccc(-c4nc5ccc(F)cc5[nH]4)s3)cc2)c1
active: growth inhibition [1] 82% | growth inhibition [4] 101%
inactive: inhibition [2] 4% | inhibition [3] 7% | outcome [5] | outcome [6] | outcome [7] | outcome [8]

CCCNc1nc(Nc2ccccc2C)nc2ccccc12
active: growth inhibition [1] 64% | growth inhibition [4] 95%
inactive: inhibition [2] 13% | inhibition [3] 1% | outcome [5] | outcome [6] | outcome [7] | outcome [8]

CCCN(CCC)C(C)CCC(C)Nc1c2ccc(Cl)cc2nc2ccc(OC)cc12 (stereo not given)
active: growth inhibition [1] 99% | growth inhibition [4] 101%
inactive: inhibition [2] 41% | inhibition [3] 3% | outcome [5] | outcome [6] | outcome [7] | outcome [8]

CCCCNC(=O)[C@H](Cc1ccccc1)NC(=O)c1ccc(O)c(-c2ccc(Cl)c(Cl)c2)c1
inactive: inhibition [2] -8% | inhibition [3] 3% | outcome [5] | outcome [6] | outcome [7] | outcome [8]
active: growth inhibition [1] 97% | growth inhibition [4] 98%

CN(C)CC1c2[nH]c3ccccc3c2CCN1C(=O)Nc1ccc(Cl)c(Cl)c1 (stereo not given)
active: inhibition [2] 99% | growth inhibition [4] 90%
inactive: growth inhibition [1] 32% | inhibition [3] -6% | outcome [5] | outcome [6] | outcome [7] | outcome [8]

COc1cc2nc(Cl)nc(Nc3ccncc3)c2cc1OC
active: growth inhibition [4] 86%
inactive: growth inhibition [1] 33% | inhibition [2] 11% | inhibition [3] -2% | outcome [5] | outcome [6] | outcome [7] | outcome [8]

CN1CCN(c2ccc(Nc3c(C(N)=O)cnc4cc(-c5ccoc5)ccc34)cc2)CC1
active: growth inhibition [1] 99% | growth inhibition [4] 101%
inactive: inhibition [2] 14% | inhibition [3] -3% | outcome [5] | outcome [6] | outcome [7] | outcome [8]

CC[C@H](N=C(Nc1ccc(-c2ccccc2)cc1)Nc1ccc(C#N)cc1O)c1ccccc1
active: growth inhibition [1] 97% | growth inhibition [4] 99%
inactive: inhibition [2] -6% | inhibition [3] 4% | outcome [5] | outcome [6] | outcome [7] | outcome [8]

COc1ccc(N2CCN(CCCNC(=O)c3ccc(NC(=O)c4cc(Cl)cc(Cl)c4)cc3)CC2)c(OC)c1
inactive: inhibition [2] 21% | inhibition [3] -4% | outcome [5] | outcome [6] | outcome [7] | outcome [8]
active: growth inhibition [1] 79% | growth inhibition [4] 101%

CC(C)(C)c1ccc(C(=O)Nc2ccc(NC(=O)c3ccc([N+](=O)[O-])o3)cc2)cc1
active: growth inhibition [4] 81%
inactive: growth inhibition [1] 4% | inhibition [2] -2% | inhibition [3] 2% | outcome [5] | outcome [6] | outcome [7] | outcome [8]

NC1CCCN(Cc2cccc(-c3ccc(-c4nc5ccccc5[nH]4)cc3)c2)C1 (stereo not given)
inactive: inhibition [2] 25% | inhibition [3] -6% | outcome [5] | outcome [6] | outcome [7] | outcome [8]
active: growth inhibition [1] 73% | growth inhibition [4] 101%
